Laboratory results from PubChem BioAssay (NCATS).
Values joined by “and” are separate entries in the source; they are usually repeats but may differ in a detail not shown here. Equal entries are not always repeated. Inconclusive results are not listed. Active and inactive are the calls of the source. Unless noted, the call rests on the fitted dose curve; in most records, active means well fitted curve in the direction sought with a large enough effect; inconclusive means small, poorly fitted or top-dose-only effect, or another doubt; inactive means no such curve, though single readings can be large; an effect the other way counts as inactive or inconclusive.

Key:
[1] = biological target: Nuclear receptor subfamily 1 group I member 3 (Homo sapiens) (UniProt Q14994); test: Primary qHTS for agonist of constitutive androstane receptor (CAR) against the NCATS DSHEA and TCM libraries (AID 1794839);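 further: HepG2 cells expressing human CAR with a CYP2B6 reporter plus PK11195 antagonist; 0% is about no effect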
Nuclear receptor subfamily 1 group I member 3 (Homo sapiens), sequence (Q14994 whole entry, looked up): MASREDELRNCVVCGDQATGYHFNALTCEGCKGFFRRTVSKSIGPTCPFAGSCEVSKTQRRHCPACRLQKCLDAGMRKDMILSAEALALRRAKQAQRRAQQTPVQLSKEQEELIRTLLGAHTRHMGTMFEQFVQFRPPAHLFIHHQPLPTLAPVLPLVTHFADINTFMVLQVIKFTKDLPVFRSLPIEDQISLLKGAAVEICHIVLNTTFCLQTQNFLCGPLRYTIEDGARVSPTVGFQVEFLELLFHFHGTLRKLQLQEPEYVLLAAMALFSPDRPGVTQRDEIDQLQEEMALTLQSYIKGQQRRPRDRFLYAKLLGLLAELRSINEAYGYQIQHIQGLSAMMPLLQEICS
Method in brief: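 Luminescence from ONE-Glo luciferase was the agonist read-out in HepG2-CYP2B6-hCAR cells exposed 24 h to test substances. Wells also held the CAR antagonist PK11195 at 0.75 µM final. Viability was by CellTiter-Fluor fluorescence.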

[2] = S16 Schwann cell viability assay (CellTiter-Glo assay) (AID 624031);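 further: native untransfected S16 rat Schwann cells; plate controls were DMSO-treated cells for no effect and cell-free wells for full effect; nearly all actives have a fitted effect of over 70% in size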
Method in brief: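 Counter-screen for cytotoxicity: parental S16 rat Schwann cells lacking the PMP22 reporters, treated 24 h with compound, viability from cellular ATP by CellTiter-Glo luminescence, normalized to DMSO (0%) and no-cell wells.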

[3] = S16 Schwann cell PMP22 intronic element firefly luciferase assay (AID 624032);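 further: plate controls were DMSO for no effect and PTC124 positive control mean for full effect; nearly all actives have a fitted effect of over 30% in size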
Method in brief: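 Rat S16 Schwann cells stably carrying a PMP22 intronic element-driven Fluc reporter were seeded overnight, then exposed to compounds for 24 h at 37 °C. Luminescence was normalized to PTC124 (positive control) and DMSO (0% activity).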

[4] = test system: CP297; test: qHTS profiling for inhibitors of Plasmodium falciparum proliferation (AID 504749);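 further: 0% = DMSO vehicle and full inhibition = artemisinin control; nearly all actives have a fitted effect of over 60% in size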; settings: P. falciparum in erythrocytes, SYBR Green DNA, 72 h; series mostly up to 12.8 µM
Method in brief: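 Quantitative HTS: compounds pinned into medium, infected erythrocytes added (0.3% parasitemia, 2.5% hematocrit), 72 h culture at 37 C under 5% CO2. Saponin/Triton lysis with SYBR Green I, overnight RT, then fluorescence read.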

[5] = biological target: Cytochrome P450 3A4 (Homo sapiens) (UniProt P08684); test: qHTS for inhibitors of CYP3A4 against the NCATS DSHEA and TCM libraries (AID 1919971);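 further: on the % scale 0 is the no-effect control and ±100 the full control effect; inhibition lowers luminescence from luciferin made by CYP3A4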
Cytochrome P450 3A4 (Homo sapiens), sequence (P08684 whole entry, looked up, canonical isoform): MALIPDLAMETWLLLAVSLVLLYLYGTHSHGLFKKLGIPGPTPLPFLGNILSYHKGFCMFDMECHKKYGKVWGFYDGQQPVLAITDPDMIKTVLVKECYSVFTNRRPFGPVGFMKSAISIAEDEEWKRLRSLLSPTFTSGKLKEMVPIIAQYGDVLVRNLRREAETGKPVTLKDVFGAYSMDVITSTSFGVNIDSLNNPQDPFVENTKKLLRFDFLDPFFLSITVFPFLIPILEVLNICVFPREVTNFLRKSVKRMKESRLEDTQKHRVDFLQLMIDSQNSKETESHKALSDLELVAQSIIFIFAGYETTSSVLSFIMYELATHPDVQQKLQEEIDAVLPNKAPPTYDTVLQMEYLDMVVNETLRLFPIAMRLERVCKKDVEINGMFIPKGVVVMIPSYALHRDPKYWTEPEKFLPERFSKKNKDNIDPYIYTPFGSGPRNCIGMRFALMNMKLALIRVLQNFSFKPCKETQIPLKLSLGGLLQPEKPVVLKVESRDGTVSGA
Method in brief: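 Each CYP isoform and its pro-luciferin substrate, at isoform-specific final concentrations, were preincubated 15 min at RT with substances. NADPH regeneration solution (1x) started a 30-45 min reaction, and P450-Glo luminescence was read.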

[6] = biological target: Nuclear receptor subfamily 1 group I member 2 (Homo sapiens) (UniProt O75469); test: Dual reporter qHTS for agonist of Pregnane X Receptor (hPXR) against the NCATS DSHEA and TCM libraries: Luminescence readout (AID 1920059); further: 0% is about no effect
Nuclear receptor subfamily 1 group I member 2 (Homo sapiens), sequence (O75469 whole entry, looked up): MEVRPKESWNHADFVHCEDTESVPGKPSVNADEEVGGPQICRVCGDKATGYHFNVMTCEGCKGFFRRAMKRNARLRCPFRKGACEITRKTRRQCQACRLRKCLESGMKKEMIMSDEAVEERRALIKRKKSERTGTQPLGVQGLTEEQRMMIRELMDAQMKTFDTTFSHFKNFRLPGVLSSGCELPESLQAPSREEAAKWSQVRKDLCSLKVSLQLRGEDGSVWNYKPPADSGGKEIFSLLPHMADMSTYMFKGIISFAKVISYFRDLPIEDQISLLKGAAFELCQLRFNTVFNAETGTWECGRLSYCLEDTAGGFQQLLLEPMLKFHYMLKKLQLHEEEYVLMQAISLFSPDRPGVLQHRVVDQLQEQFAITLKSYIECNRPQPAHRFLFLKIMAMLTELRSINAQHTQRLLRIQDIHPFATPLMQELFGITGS
Method in brief: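 hPXR-LucHepG2 cells in phenol red-free DMEM with 5% charcoal-stripped FBS, 2000 cells/well, attached 5 h, then exposed 24 h at 37C to compounds; rifampicin as positive agonist control (2.8 nM–92 uM). Luciferase luminescence read.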

[7] = biological target: Dual specificity protein kinase CLK4 (Homo sapiens) (UniProt Q9HAZ1); test: qHTS Assay for Inhibitors of CDC-like Kinase 4 (ADP-Glo Assay) (AID 1771); further: nearly all actives have a fitted effect of over 70% in size; further: potency means the concentration at half of the fitted maximal effect
Dual specificity protein kinase CLK4 (Homo sapiens), sequence (Q9HAZ1 whole entry, looked up): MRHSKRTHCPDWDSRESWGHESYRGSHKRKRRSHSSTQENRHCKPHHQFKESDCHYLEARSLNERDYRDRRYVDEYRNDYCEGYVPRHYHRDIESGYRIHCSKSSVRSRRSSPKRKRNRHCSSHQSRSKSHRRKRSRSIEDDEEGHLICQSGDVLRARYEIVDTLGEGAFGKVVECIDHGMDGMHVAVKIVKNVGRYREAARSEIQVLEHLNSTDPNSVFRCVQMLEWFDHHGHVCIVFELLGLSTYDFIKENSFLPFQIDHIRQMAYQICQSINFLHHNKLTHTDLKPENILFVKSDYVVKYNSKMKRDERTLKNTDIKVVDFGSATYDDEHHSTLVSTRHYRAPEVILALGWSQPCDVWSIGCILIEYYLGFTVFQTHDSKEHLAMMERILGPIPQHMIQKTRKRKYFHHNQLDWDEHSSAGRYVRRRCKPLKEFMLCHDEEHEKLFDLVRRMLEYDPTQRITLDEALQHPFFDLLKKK
Method in brief: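 ADP production was read by ADP-Glo luminescence after residual ATP depletion, following 1 h room-temperature reaction of 25 nM Clk4, 1 uM ATP and 100 uM RS peptide with MgCl2, EGTA, DTT and Triton X-100.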

[8] = biological target: DNA dC->dU-editing enzyme APOBEC-3G (Homo sapiens) (UniProt Q9HC16); test: qHTS for inhibitors of Vif-A3G interactions: Validation (AID 588379); further: 0% is about no effect
DNA dC->dU-editing enzyme APOBEC-3G (Homo sapiens), sequence (Q9HC16 whole entry, looked up): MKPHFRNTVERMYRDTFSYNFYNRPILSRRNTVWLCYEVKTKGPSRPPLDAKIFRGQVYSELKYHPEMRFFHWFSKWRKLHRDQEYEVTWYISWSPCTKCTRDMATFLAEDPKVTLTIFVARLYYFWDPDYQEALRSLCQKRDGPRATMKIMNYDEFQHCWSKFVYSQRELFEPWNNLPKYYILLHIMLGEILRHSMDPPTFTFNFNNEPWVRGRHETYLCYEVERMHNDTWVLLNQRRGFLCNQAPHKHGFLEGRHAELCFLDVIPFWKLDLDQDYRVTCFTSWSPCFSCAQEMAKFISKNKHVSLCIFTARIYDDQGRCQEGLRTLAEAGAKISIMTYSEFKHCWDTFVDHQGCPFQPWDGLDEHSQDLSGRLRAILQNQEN
Method in brief: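 Yellow fluorescence (Ex 488, Em 500-530) of Vif-coexpressing HeLa A3G-eYFP cells, scanned by Acumen cytometer, reports blocked A3G degradation. Cells plated at 700/well overnight at 37 deg C before compound addition, then a further overnight compound incubation at 37 deg C.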

[9] = Cell Viability - LYMP2-003 (AID 965);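 further: cells exposed to compounds for 24 h before reading; 0% = DMSO only and full effect = 92 µM tetraoctylammonium bromide; nearly all actives have a fitted effect of over 50% in size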
Method in brief: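 CellTiter-Glo luminescence (cellular ATP) after 24 h compound exposure at 37 C in complete medium; 2500 cells/well, 5 h settling beforehand. Concentration-response fitted to standard Hill equation for AC50. Tetraoctylammonium bromide served as positive control.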

[10] = biological target: Estrogen receptor (Homo sapiens) (UniProt P03372); test: qHTS assay for small molecule antagonists of estrogen receptor alpha signaling (AID 588513; active means well fitted curve in the direction sought with a large enough effect in the signal ratio, with a control signal flat, not every such curve was filed as active; the % refers to the signal ratio; further: on the % scale 0 is the no-effect control and ±100 the full control effect)
Method in brief: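 Beta-lactamase reporter, antagonist mode, HEK 293 GripTite cells; 0.5nM E2 stimulus, 18 h, 37 C; CCF4 dye 2 h RT; fluorescence. IC50 and efficacy from Hill fits, normalized to E2 and DMSO.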

[11] = biological target: Glucocorticoid receptor (Homo sapiens) (UniProt P04150); test: qHTS assay for small molecule agonists of glucocorticoid receptor signaling (AID 588532; active means well fitted curve in the direction sought with a large enough effect in the signal ratio, with a control signal flat; the % refers to the signal ratio;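 further: 100% = dexamethasone at 0.1 µM and 0% = DMSO only wells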); settings: HeLa MMTV-bla, beta-lactamase ratio, agonist, 18 h; stronger effect = higher value; percent of dexamethasone control, DMSO zero
Glucocorticoid receptor (Homo sapiens), sequence (P04150 whole entry, looked up): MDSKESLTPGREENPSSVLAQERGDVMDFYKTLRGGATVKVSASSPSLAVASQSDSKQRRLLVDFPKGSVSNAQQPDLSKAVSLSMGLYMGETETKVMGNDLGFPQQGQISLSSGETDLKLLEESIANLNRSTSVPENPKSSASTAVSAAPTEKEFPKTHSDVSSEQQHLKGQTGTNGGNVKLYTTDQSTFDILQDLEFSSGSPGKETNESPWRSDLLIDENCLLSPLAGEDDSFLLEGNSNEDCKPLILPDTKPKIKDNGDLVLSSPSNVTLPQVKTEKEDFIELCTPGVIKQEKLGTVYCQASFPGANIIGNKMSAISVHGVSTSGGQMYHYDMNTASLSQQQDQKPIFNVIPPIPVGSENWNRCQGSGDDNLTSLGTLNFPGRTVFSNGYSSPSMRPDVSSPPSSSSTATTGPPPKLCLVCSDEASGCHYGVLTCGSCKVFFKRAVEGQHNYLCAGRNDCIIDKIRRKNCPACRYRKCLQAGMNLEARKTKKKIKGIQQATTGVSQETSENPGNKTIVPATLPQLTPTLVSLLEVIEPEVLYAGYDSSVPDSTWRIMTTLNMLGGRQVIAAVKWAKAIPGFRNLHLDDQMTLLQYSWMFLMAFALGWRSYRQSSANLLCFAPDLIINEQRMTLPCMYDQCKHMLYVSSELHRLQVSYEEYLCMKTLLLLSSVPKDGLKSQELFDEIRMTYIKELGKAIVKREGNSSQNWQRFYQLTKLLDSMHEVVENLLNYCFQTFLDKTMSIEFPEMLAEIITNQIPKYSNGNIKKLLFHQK
Method in brief: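 MMTV-bla HeLa, beta-lactamase reporter; medium with 1% charcoal/dextran-stripped FBS; cpds up to 92 uM, 18 h, 37 C; CCF4 readout 460/530 nm; Hill fit → EC50, efficacy vs 0.1 uM dexamethasone = 100%.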

[12] = biological target: Glucocorticoid receptor (Homo sapiens) (UniProt P04150); test: qHTS assay for small molecule antagonists of glucocorticoid receptor signaling (AID 588533; active means well fitted inhibition curve with a large enough effect in the signal ratio, with a control signal flat, not every such curve was filed as active; the % refers to the signal ratio;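 further: cells stimulated with 2 nM dexamethasone as agonist; on the % scale 0 is the no-effect control and ±100 the full control effect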)
Method in brief: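 Antagonist-mode qHTS: compound titrations added to GRE-bla HeLa cells, then dexamethasone 2 nM final; 18 h, 37 C. CCF4 FRET fluorescence normalized to dexamethasone and DMSO; IC50 from Hill fit.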

[13] = qHTS assay for small molecule antagonists of peroxisome proliferator-activated receptor delta signaling (AID 588535; active means well fitted inhibition curve with a large enough effect in the signal ratio, with a control signal flat, not every such curve was filed as active; the % refers to the signal ratio;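 on max response: cells co-treated with a PPAR-delta agonist as stimulator during compound exposure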); settings: HEK293T PPARd-UAS-bla, beta-lactamase FRET ratio, 18 h; 460 nm channel
Method in brief: (§1)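 Inhibition of PPAR-delta response element-driven beta-lactamase expression is measured in HEK293T cells exposed to a compound titration series for 18 hrs at 37 C. Half-maximal inhibition comes from Hill equation fitting.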

[14] = biological target: Peroxisome proliferator-activated receptor delta (Homo sapiens) (UniProt Q03181); test: as above
Peroxisome proliferator-activated receptor delta (Homo sapiens), sequence (Q03181 whole entry, looked up): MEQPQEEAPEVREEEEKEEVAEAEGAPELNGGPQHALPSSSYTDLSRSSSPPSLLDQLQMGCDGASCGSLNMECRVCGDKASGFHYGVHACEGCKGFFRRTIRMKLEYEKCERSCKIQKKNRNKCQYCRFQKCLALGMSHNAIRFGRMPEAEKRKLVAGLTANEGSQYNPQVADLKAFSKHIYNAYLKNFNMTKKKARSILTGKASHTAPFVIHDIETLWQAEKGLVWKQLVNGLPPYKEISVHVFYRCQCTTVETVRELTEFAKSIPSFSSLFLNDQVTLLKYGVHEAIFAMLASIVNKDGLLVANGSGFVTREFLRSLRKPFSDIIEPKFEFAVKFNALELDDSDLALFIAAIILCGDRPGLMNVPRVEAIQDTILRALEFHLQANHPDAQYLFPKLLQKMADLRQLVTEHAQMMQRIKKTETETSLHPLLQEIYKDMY
Method in brief: as §1

[15] = qHTS assay for small molecule activators of the nuclear factor-kappa B (NF-kB) signaling pathway (AID 651749; active means well fitted activation curve with a large enough effect in the signal ratio; the % refers to the signal ratio; further: % of control where 0% means no effect); settings: NF-kB-bla ME-180 cells, beta-lactamase FRET ratio, 16 h; stronger effect = higher value
Method in brief: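 Human ME-180 cervical cells with an NF-kB-bla construct; compounds added via 23 nL pin transfer, DMSO as vehicle; incubation 16 hr. Reporter activity measured by FRET disruption.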

[16] = biological target: Nuclear receptor ROR-gamma (Homo sapiens) (UniProt P51449); test: qHTS assay for small molecule antagonists of the retinoid-related orphan receptor gamma (ROR-gamma) signaling pathway (AID 651802);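 further: CHO cells with doxycycline-induced ROR-gamma expression; luciferase reporter luminescence driven by ROR response element; on the % scale 0 is the no-effect control and ±100 the full control effect; nearly all actives have a fitted effect of over 60% in size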
Nuclear receptor ROR-gamma (Homo sapiens), sequence (P51449 whole entry, looked up): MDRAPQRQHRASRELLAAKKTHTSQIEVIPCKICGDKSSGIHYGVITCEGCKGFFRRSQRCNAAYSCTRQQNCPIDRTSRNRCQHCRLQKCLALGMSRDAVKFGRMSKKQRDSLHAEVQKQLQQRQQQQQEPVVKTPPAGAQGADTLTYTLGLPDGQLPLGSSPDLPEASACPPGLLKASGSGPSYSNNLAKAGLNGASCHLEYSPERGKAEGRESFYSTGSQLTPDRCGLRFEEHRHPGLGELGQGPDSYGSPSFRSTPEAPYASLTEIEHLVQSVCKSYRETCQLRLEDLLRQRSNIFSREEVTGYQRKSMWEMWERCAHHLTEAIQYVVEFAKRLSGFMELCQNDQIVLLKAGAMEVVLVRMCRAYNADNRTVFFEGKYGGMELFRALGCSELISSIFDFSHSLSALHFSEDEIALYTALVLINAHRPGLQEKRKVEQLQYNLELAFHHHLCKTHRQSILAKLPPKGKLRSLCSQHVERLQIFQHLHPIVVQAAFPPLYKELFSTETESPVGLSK
Method in brief: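 Luminescence (One-Glo, 30 min RT) measured 16 h after compound addition and doxycycline induction at 37C. Reporter: RORE-luciferase under TET-inducible ROR-gamma in CHO cells.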

[17] = qHTS assay for small molecule activators of the human pregnane X receptor (PXR) signaling pathway (AID 720659; call rule not given here; further: 0% is about no effect)
[18] = biological target: Bile acid receptor (Homo sapiens) (UniProt Q96RI1); test: qHTS assay for small molecule antagonists of farnesoid X receptor signaling (AID 588526; calls by dose curve; further: on the % scale 0 is the no-effect control and ±100 the full control effect)
Bile acid receptor (Homo sapiens), sequence (Q96RI1 whole entry, looked up): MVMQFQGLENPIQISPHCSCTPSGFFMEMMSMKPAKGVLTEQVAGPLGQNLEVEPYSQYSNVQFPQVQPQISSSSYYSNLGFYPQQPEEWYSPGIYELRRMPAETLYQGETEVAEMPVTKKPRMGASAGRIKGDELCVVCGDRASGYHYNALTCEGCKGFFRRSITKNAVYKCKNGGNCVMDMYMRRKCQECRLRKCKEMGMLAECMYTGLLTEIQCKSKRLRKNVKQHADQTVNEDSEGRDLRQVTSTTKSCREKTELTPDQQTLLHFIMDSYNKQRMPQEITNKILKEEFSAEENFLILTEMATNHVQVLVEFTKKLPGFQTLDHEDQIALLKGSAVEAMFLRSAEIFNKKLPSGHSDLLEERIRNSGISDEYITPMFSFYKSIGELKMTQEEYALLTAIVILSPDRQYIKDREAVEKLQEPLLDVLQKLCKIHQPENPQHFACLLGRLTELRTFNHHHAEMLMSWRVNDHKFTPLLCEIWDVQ
Method in brief: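 Concentration-response titrations were fitted to the Hill equation for half-maximal inhibition and maximal response, with data normalised to 50 uM chenodeoxycholic acid and DMSO control wells. Cells: FXR-UAS-bla HEK293T, dialyzed FBS.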

[19] = biological target: Peroxisome proliferator-activated receptor gamma (Homo sapiens) (UniProt P37231); test: qHTS assay for small molecule antagonists of peroxisome proliferator-activated receptor gamma signaling (AID 588537; active means well fitted inhibition curve with a large enough effect in the signal ratio, with a control signal flat, not every such curve was filed as active; the % refers to the signal ratio;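 further: reporter cells co-stimulated with 50 nM rosiglitazone agonist during compound treatment; % of control where 0% means no effect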)
Peroxisome proliferator-activated receptor gamma (Homo sapiens), sequence (P37231 whole entry, looked up): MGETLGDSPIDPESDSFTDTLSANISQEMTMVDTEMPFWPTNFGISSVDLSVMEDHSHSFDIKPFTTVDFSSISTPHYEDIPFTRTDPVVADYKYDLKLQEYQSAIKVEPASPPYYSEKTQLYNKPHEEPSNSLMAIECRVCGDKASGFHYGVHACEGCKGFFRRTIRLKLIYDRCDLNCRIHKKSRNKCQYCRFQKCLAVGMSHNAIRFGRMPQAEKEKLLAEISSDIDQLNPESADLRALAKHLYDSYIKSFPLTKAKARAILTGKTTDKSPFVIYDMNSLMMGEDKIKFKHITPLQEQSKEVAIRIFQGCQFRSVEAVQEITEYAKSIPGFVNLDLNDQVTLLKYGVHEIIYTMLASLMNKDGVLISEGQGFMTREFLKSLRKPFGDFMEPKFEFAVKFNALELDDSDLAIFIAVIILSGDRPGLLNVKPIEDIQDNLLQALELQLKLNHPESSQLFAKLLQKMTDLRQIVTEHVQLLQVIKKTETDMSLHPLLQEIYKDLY
Method in brief: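 Compounds are tested as concentration series for inhibition of rosiglitazone-driven (50 nM) reporter expression in GeneBLAzer PPAR-gamma-UAS-bla HEK293 cells. After 16 h at 37 C, CCF4 substrate is added for 2 h at room temperature and blue/green fluorescence is measured.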

[20] = qHTS assay for small molecule agonists of the antioxidant response element (ARE) signaling pathway (AID 651741; active means well fitted activation curve with a large enough effect in the signal ratio; the % refers to the signal ratio; further: potency means the concentration at half of the fitted maximal effect; on activation: % of control where 0% means no effect)
Method in brief: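 Reporter: beta-lactamase under ARE, stably in HepG2. Exposure: 16 h, 37 C, compounds delivered in DMSO by pin tool after 5 h cell preincubation. Readout: FRET substrate fluorescence after 2 h at RT.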

C=C[C@](C)(O)CCC=C(C)C
inactive: outcome [1]

C[C@@H]1CCC[C@H](C)N1NC(=O)c1ccc(Cl)c(S(N)(=O)=O)c1
inactive: Potency [2] | Potency [3] | Potency [4]

O=c1cc(-c2ccc(O)cc2)oc2cc(O[C@H]3OC(CO)C(O)C(O)C3O)cc(O)c12 (stereo not given in full)
inactive: outcome [5] | outcome [6]

Cc1nc2cnc(Nc3ccccc3)nc2n(C[C@H]2CCCO2)c1=O
active: Potency [7] 22.4 µM

O=C(/C=C/c1ccc(O)c(O)c1)OC(Cc1ccc(O)c(O)c1)C(=O)O (stereo not given)
inactive: outcome [8] | outcome [1] | outcome [5] | outcome [6]

COS(C)(=O)=O
inactive: outcome [9] | outcome [10] | activation [11] -1.66% | outcome [12] | outcome [14] | activation [15] 0.279% | outcome [16] | outcome [17]
-15.8%: max response [13]

O=C(Cc1cccs1)NC1C(=O)N2C(C(=O)[O-])=C(C[n+]3ccccc3)CSC12 (stereo not given)
inactive: Potency [3] | Potency [4]

C[N+](C)(C)CC(O)CC(=O)O (stereo not given)
inactive: Potency [2] | Potency [3] | Potency [4]

N#Cc1ccccc1-c1ccc2ncnc(NCc3cccs3)c2c1
active: Potency [7] 3.16 µM

C=CC(C)(O)CCC=C(C)C (stereo not given)
inactive: outcome [8] | outcome [18] | activation [11] -2.85% and -11.4% | outcome [12] | outcome [19] | Potency [20]

CN1CCN(c2ncc3nc(-c4cccc(C#N)c4)c(=O)n(CCC#N)c3n2)CC1
inactive: Potency [7]

N#Cc1cccc(-c2ccc3ncnc(NCc4ccccc4)c3c2)c1
active: Potency [7] 8.91 µM

C=C(C)[C@H]1CC=C(C)C(=O)C1
35.6% and 28.4%: max response [13]
inactive: outcome [9] | outcome [8] | activation [11] -5.14% and -7.53% | outcome [12] | outcome [14] | activation [15] -0.312% and 0.229% | outcome [1] | outcome [5] | outcome [6] | outcome [17]

CC1=CC(=O)CC(C)(C)C1(O)/C=C/C(C)=C\C(=O)O (stereo not given)
3.87%: max response [13]
active: Potency [20] 37.6 µM
inactive: outcome [9] | outcome [8] | outcome [18] | activation [11] 1.52% | outcome [12] | outcome [14] | outcome [19] | activation [15] 1.73% | outcome [16] | outcome [17]

Cc1occc(=O)c1O
inactive: outcome [9] | Potency [20] | activation [15] -0.401% | outcome [16] | outcome [17]

CN1[C@@H]2CC[C@H]1CC(OC(=O)[C@@H](O)c1ccccc1)C2 (stereo not given in full)
inactive: Potency [4]

CN1CCCC[C@@H]1CCN1c2ccccc2Sc2ccc(S(C)=O)cc21 (stereo not given in full)
inactive: Potency [2] | Potency [3]
